Source: PubChem (Broad Institute)
LGR2 antag = inhibitors of bursicon-induced Drosophila LGR2 receptor cAMP signaling | HEK293 LGR2, CRE-luciferase, bursicon-stimulated, 4 h | inhibition, % at 9.99 µM | 380,000 compounds, 0.35% hits;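 active = drop in luminescence signal, shown as inhibition above about 50% in the replicate tests, limit read from the data, passing the limit was not always enough; inconclusive = probably only some replicates passing the limit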;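 note: agonist challenge used bursicon conditioned medium at about half maximal strength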
PAX8 inh HTS = PAX8 transcriptional activity inhibition | AID 652154 | 360,000 compounds, 1.2% hits | inhibition, % at 12.6 µM | RMG-I TPO-luciferase reporter, SteadyGlo, 24 h;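 active = mean replicate inhibition at least 60% with every replicate also reaching 60%; inconclusive = only one of the two criteria is met; inactive = mean below 60% and not all replicates reaching 60%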;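 note: luciferase light reporting Pax8 driven TPO promoter activity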
LMP1 NFkB inh = reduces LMP1-driven NF-kappaB luciferase signal. LMP1-induced NF-kappaB luciferase reporter cells, luminescence. inhibition, % at 12.5 µM. 350,000 compounds, 0.69% hits; in the data active = inhibition above about 41%; inconclusive = no clear call, values can overlap the other calls
EWS-Fli inh = EWS/Fli transcriptional activity inhibition; A673 NR0B1-luciferase reporter, viability-normalised; inhibition, % at 12.6 µM; 350,000 compounds, 0.67% hits;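 active = mean inhibition of at least 50% after viability correction, with every replicate also passing that limit; inconclusive = mean reaches 50% but only one of two replicates passes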;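 note: firefly luciferase signal divided by Alamar Blue viability fluorescence both relative to DMSO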
TRPM1 prom inh = MITF TRPM1 promoter inhibition in SK-MEL-5 cells | SK-MEL-5 TRPM1 promoter luciferase, 24 h | inhibition, % at 12.5 µM | 330,000 compounds, 0.83% hits | AID 488899;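 active = mean inhibition across replicates of 60% or more, whatever share of single replicates reaches that level; inconclusive = some that reach 60%, reason not given; inactive = mean inhibition across replicates below 60%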
Shn3 inh set2 = inhibitors of Schnurri-3 3'UTR reporter in osteoblasts. Clone20 osteoblast Shn3 3'UTR firefly luciferase, 24 h. inhibition, % at 12.5 µM. 360,000 compounds, 0.52% hits. AID 588674;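 active = mean inhibition of at least 75% with every replicate also reaching 75%; inconclusive = mean inhibition at least 75% but some replicate below; inactive = mean inhibition below 75%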
A number is an active result; n = inactive; u = inconclusive; x = no result given. Most compounds without a hit are left out; they make up all but 2.2% or so of the library.

SMILES	LGR2 antag	PAX8 inh HTS	LMP1 NFkB inh	EWS-Fli inh	TRPM1 prom inh	Shn3 inh set2
COc1ccc(/C=N/NC(=O)c2[nH]c3ccc(Br)cc3c2-c2ccccc2)cc1	n	102	n	x	68	n
COc1ccc2c3c([nH]c2c1)[C@H](CO)N(Cc1ccccc1)CC31CCN(C(=O)Cc2ccccc2)CC1	n	x	x	n	x	x
COc1cccc(C2Nc3ccc4ccccc4c3C3=C2C(=O)CC(C)(C)C3)c1OCC(=O)O (stereo unspecified)	n	n	55	n	n	n
C[C@H](NC(=O)C[C@@H]1CC[C@@H](NC(=O)Cc2ccccn2)[C@H](CO)O1)c1ccccc1	n	n	x	n	x	x
COc1ccccc1S(=O)(=O)N[C@@H]1CC[C@H](CC(=O)NCc2cc(F)cc(F)c2)O[C@@H]1CO	n	n	x	n	x	x
FC(F)(F)c1nc2ccccc2n2c(-c3ccc(Cl)cc3)nnc12	x	x	53	x	76	n
CN(C)S(=O)(=O)c1cccc(NC(=O)CNc2cccc(S(=O)(=O)N3CCCCC3)c2)c1	n	n	n	n	x	n
O=C(O)c1c2c(nc3ccccc13)/C(=C/c1ccc(O)cc1)CC2	71.2	n	53.1	n	n	n
CCOC(=O)c1sc(N(Cc2ccccc2)C(=O)COC(=O)c2ccc(O)cc2)nc1C	n	n	53	x	n	n
O=C(Cn1c2ccccc2c(=O)c2ccccc21)N/N=C/c1cc([N+](=O)[O-])ccc1N1CCCCCC1	x	n	n	x	n	n
C[C@H]1CN([C@@H](C)CO)C(=O)c2cccc(NS(=O)(=O)c3ccc(F)cc3)c2O[C@@H]1CN(C)Cc1ccc(-c2ccccc2)cc1	n	n	x	n	x	x
Cc1ccn2c(Nc3ccccc3)c(-c3ccccn3)nc2c1	n	n	59	52	u	n
C[C@H]1CN([C@@H](C)CO)C(=O)c2cc(C3=CCCC3)cnc2O[C@H]1CN(C)C(=O)c1ccccc1	n	x	x	n	x	x
CC(=O)n1cc(N(C(=O)CCl)c2ccc([N+](=O)[O-])cc2)c2ccccc21	n	n	n	56	69	x
O=C(C[C@H]1C[C@@H]2c3cc(NC(=O)Nc4ccccc4)ccc3O[C@@H]2[C@H](CO)O1)NCC(F)(F)F	n	n	x	n	x	x
C[C@H](CO)N1C[C@H](C)[C@@H](CN(C)S(=O)(=O)c2ccccc2)Oc2ccc(NC(=O)NC3CCCCC3)cc2CC1=O	n	n	x	n	x	x
Cc1cc(C(=O)Cn2ncc(Cl)c(Cl)c2=O)c(C)n1CC(F)(F)F	x	n	n	n	n	n
C[C@H]1CN([C@@H](C)CO)C(=O)c2c(c3ccccc3n2C)-c2ccccc2CO[C@@H]1CN(C)S(=O)(=O)c1ccccc1F	n	74	x	n	x	x
COc1ccc(CN(C)C[C@H]2Oc3ccc(NC(=O)CCCCCC(=O)Nc4ccccc4N)cc3C(=O)N([C@H](C)CO)C[C@H]2C)cc1	n	n	x	n	x	x
C=CCSc1nnc(CCCCCN2C(=O)c3cccc4cccc(c34)C2=O)o1	n	n	59	n	n	n
COc1ccc2c3c([nH]c2c1)[C@H](CO)N(C(=O)c1ccc(F)cc1)CC31CN(Cc2cccnc2)C1	n	x	x	n	x	x
O=C(C[C@@H]1CC[C@@H]2[C@H](COC[C@@H](O)CN2C(=O)Nc2ccc(Cl)c(Cl)c2)O1)NCc1ccc(Cl)cc1	n	96	x	n	x	x
Cc1ccc(-c2cc3c(N=O)c4ccccc4c-3n[nH]2)cc1	95	n	63	80	74	n
O=C(COC(=O)c1ccccc1C(=O)c1ccc(Cl)c([N+](=O)[O-])c1)NC1CCCCCC1	x	n	87	x	100	n
COC(=O)C[C@@H]1CC[C@@H]2[C@H](COc3ccc(NC(=O)c4cccs4)cc3C(=O)N2C)O1	n	n	x	n	x	x
SMILES	LGR2 antag	PAX8 inh HTS	LMP1 NFkB inh	EWS-Fli inh	TRPM1 prom inh	Shn3 inh set2
O=C1CCCN1CCCNCCCn1cnc2c(OCc3ccccc3)ncnc21	n	n	n	n	n	n
Cc1ccc(S(=O)(=O)N2CCN(C(=O)COC(=O)COc3ccc(Cl)c(C)c3)CC2)c(C)c1	n	n	n	n	n	n
C[C@H](CO)N1C[C@H](C)[C@H](CN(C)S(=O)(=O)c2ccc(C#N)cc2)Oc2ncc(C#Cc3ccc(C(F)(F)F)cc3)cc2C1=O	n	74	x	x	x	x
COCCSc1nnc(NC(=O)CCS(=O)(=O)c2ccccc2)s1	n	80	n	n	n	n
COc1ccccc1-c1cc(C(F)(F)F)nc(S(=O)(=O)CCCC(=O)Nc2cccnc2Cl)n1	x	n	n	n	77	91
CC(NC(=O)CNC(=O)OCc1ccccc1)C(=O)N1CC(O)CC1C(=O)OCc1ccccc1 (stereo unspecified)	x	x	65	x	n	n
C[C@@H]1CN([C@H](C)CO)C(=O)c2cc(NC(=O)CCCCCC(=O)Nc3ccccc3N)ccc2O[C@@H]1CN(C)Cc1ccc(C(F)(F)F)cc1	n	95	x	x	x	x
C[C@H]1CCCCO[C@@H](CN(C)C(=O)Nc2ccccc2)[C@@H](C)CN([C@@H](C)CO)C(=O)c2cc(NC(=O)Nc3cccc4ccccc34)ccc2O1	n	n	x	n	x	x
COc1cc(-c2cc(-c3ccccc3)nc(SCC(=O)Nc3nccs3)c2C#N)cc(OC)c1OC	x	x	n	x	n	n
NC(=O)c1cccc(-c2cnc(N)c(C(=O)c3cccnc3)n2)c1	x	x	n	x	61.3	n
COc1ccc(-c2cnc3c(c2)C(=O)N([C@H](C)CO)C[C@H](C)[C@@H](CN(C)S(=O)(=O)c2ccc(OC)cc2)O3)cc1	n	x	x	n	x	x
COc1cc(C2C(C#N)=C(N)Oc3c2ccc2ccccc32)ccc1OCC(=O)Nc1ccc(C)cc1 (stereo unspecified)	n	n	n	n	n	n
Cc1ccc(S(=O)(=O)Nc2ccc3c(c2)C(=O)N([C@H](C)CO)C[C@H](C)[C@@H](CN(C)S(=O)(=O)c2ccc(F)cc2)OCCCC[C@H](C)O3)cc1	n	86	x	n	x	x
CC1CCc2nc(NC(=O)Cc3cccs3)sc2C1 (stereo unspecified)	x	x	n	x	n	n
COC(=O)CN1C(=S)N(C)C(=O)C1CC(=O)Nc1ccccc1 (stereo unspecified)	n	115	n	n	n	n
Cc1ccc(-c2c[n+](Cc3ccc(Cl)c(Cl)c3)c3n2CCC3)cc1	n	80	n	x	72	n
CCn1c(CCNC(=O)c2ccc(OC)cc2)nnc1SCc1ccc(Cl)c(Cl)c1	n	n	n	x	n	n
O=C(/C=C/Nc1ccc(F)cc1Br)c1ccccc1	94	n	48	x	n	n
O=c1cccc2n1Cc1cc3ccccc3nc1-2	n	n	n	n	n	n
CC(C)c1ccc(-c2nnn(CCC(=O)O)n2)cc1	x	x	45	x	87	n
C[C@H]1CN([C@@H](C)CO)C(=O)c2cc(C3=CCCCC3)cnc2O[C@@H]1CN(C)C(=O)C1CCOCC1	n	n	x	n	x	x
